TGFb inhibitor: TGF-b pathway inhibition. HepG2 CAGA-GFP TGF-b/SMAD3 reporter, GFP fluorescence, 18 h; TGF-beta stimulated, 500 pg/mL final. Potency, µM (titrated, usually from 46.1 µM), for the others: at the top dose activity, negative = inhibition, most hits filed as inhibitors. 1.2% of 410,000 active; note: potency is the fitted concentration of half-maximal effect; % is set by controls: 0 for no effect and ±100 for the full control effect; nearly all actives have a fitted effect of over 65% in size
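HEPG2 CAGA-GFP, 1000 cells/well; 2 h settle, 37 C; cpd via pin tool; TGF-b 500 pg/mL final; 18 h, 37 C; GFP imaging ex488/em500-530; %Activity normalised to -TGF-b and +DMSO controls; CRC fit, curve class.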
S2 tox: cell viability loss in ATXN counter-screen | S2 cells (HEK-293 line with an ATXN2-luciferase reporter) viability, CellTiter-Fluor protease fluorescence, 24 h | 0.49% of 400,000 active | Potency, µM (top dose mostly 56.7 µM), hits mostly cytotoxic; note: potency is the fitted concentration of half-maximal effect; nearly all actives have a fitted effect of over 40% in size
LDHA inh: LDHA (human) enzyme inhibition; P00338; purified LDHA, NADH/diaphorase-resazurin fluorescence; hits give low values; activity change, % (values are at about 110 or 230 µM); 0.15% of 480,000 active; AID 1347041; in the data active = activity change below about -30%; inconclusive = mostly about -25% to -30%;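 note: plate controls were DMSO wells for no effect and wells without enzyme for full effect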
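Human LDH5 (2 nM) was incubated with 0.06 mM NADH and 0.2 mM pyruvate for 5 min at room temperature in Tris pH 7.4. Remaining NADH was coupled through diaphorase/resazurin, and resorufin fluorescence was read at 0 and 20 min.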
HepG2 tox: counter-screen for TGF-b inhibitors: cytotoxicity in HepG2 cells; Potency, µM (titrated, usually from 46.1 µM), for the others: top-dose activity change, negative = cytotoxicity, hits mostly cytotoxic; AID 588856; HepG2 CAGA-GFP viability, ATP luminescence, 18 h; 0.76% of 410,000 active; note: potency is the fitted concentration of half-maximal effect
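CellTiter-Glo luminescence gave cytotoxicity after 18 hours at 37 degrees C. The cells were HepG2 CAGA-GFP in 1% FBS DMEM, stimulated with 500 pg/mL TGF-beta after compound addition. %Activity was normalised to no-cell wells (complete cell-killing) and DMSO (no toxicity), and curves were fitted and classified.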
ATXN2 expr inh: ATXN2 expression inhibition. HEK-293 ATXN2-luciferase reporter, luminescence, 24 h. Potency, µM (top dose mostly 57 µM), without a hit: at the highest dose activity change, negative = inhibition, most hits filed as inhibitors. 0.72% of 360,000 active. AID 1745845; note: potency is the fitted concentration of half-maximal effect; % is set by controls: 0 for no effect and ±100 for the full control effect; nearly all actives have a fitted effect of over 55% in size
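qHTS (up to 57 uM final) was run with 24 h compound exposure of reporter cells at 37 °C. Each well was multiplexed: SteadyGlo luminescence measured ATXN2-luciferase expression after a fluorogenic Gly-Phe-AFC viability readout (25 uM final).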
mIDH1 inhibitor: human IDH1 R132H inhibition; 0.093% of 390,000 active; Potency, µM (series often up to 76.6 µM), without a hit: at the top dose activity change, negative = inhibition, usual class: inhibitors; O75874; IDH1-R132H enzyme, NADPH consumption, diaphorase/resazurin fluorescence; note: potency is the fitted concentration of half-maximal effect; % is set by controls: 0 for no effect and ±100 for the full control effect; nearly all actives have a fitted effect of over 65% in size
Target sequence (O75874 whole entry R132H, stated change not applied): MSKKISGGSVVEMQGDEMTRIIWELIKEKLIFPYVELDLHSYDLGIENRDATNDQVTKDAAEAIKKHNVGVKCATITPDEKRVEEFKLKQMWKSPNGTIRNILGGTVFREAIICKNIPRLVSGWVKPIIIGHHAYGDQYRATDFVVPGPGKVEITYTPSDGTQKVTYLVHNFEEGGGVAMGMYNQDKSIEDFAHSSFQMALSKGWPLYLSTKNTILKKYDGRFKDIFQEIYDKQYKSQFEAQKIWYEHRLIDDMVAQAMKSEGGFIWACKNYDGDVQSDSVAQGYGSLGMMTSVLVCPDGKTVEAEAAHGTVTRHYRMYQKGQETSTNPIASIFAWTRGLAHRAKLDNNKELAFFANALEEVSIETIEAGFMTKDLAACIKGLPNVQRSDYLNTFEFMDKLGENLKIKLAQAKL
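IDH1-R132H (0.5 ug/mL dispensed) in pH 7.5 Tris buffer was preincubated 30 min with compound, then given a substrate mix of 0.016 mM NADPH and 2 mM alpha-KG for 80 min at room temperature; remaining NADPH was read by diaphorase/resazurin fluorescence.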
Active calls of the source: *; i = inactive; ? = inconclusive; . = not tested or not shown; ! = repeats disagree; [ ] = dose if it differs, or a comment. Only some compounds are listed: those with a hit (about 2.2% of all), similar ones and a draw of the others. Unless noted, calls come from the whole dose curve; as a rule, active = well fitted curve in the direction sought with a large enough effect; inconclusive = small, poorly fitted or top-dose-only effect, or another doubt; inactive = no such curve, though single readings can be large; an effect the other way counts as inactive or inconclusive.

SMILES | TGFb inhibitor | S2 tox | LDHA inh | HepG2 tox | ATXN2 expr inh | mIDH1 inhibitor
Cc1cc(C)c(C(=O)Cn2cnc3cc([N+](=O)[O-])ccc3c2=O)cc1C | -15.4% | i | -8.5 | 11.7% | -8.6% | -6.7%
CCOC(=O)c1ccc(NC(=O)c2c(NCc3sccc3C)sc3c2CCC(C)C3)cc1 (configuration not stated) | 14.1µM* | ? | -5.4 | -39.3% | -32.4% | -14.5%
COc1cc(C(CCN2CCCCC2)c2c(OC)cc(OC)c3c(-c4ccccc4)cc(=O)oc23)cc(OC)c1OC (configuration not stated) | ? | 25.1µM* | 0.4 | -80.1% | ? | 12.8%
O=C(/C=C/c1ccc([N+](=O)[O-])cc1)NCc1ccccn1 | 1.7% | i | 3.3 | -15.3% | 2.7% | 4.0%
COc1cc2nc(N(CCCN(C)C)C(=O)c3ccc(C(=O)c4ccccc4)cc3)sc2cc1OC | ? | . | -6.7 | 15.8µM* | ? | 0.3%
Cc1cc(C=c2sc3nc4ccccc4n3c2=O)c(C)n1-c1ccccc1 | . | . | . | . | 0.243µM* | .
COc1ccc(CNCC(O)(c2ccc(Cl)cc2)c2ccc(Cl)cc2)cc1 | 0.0% | ? | 3.2 | 10µM* | ? | 2.5%
N#Cc1ccccc1CSc1nc2ccc(NC(=O)c3ccccc3C(=O)O)cc2s1 | -17.9% | i | -3.1 | -17.8% | 65.1% | -3.5%
COCCN1C(=O)c2[nH]nc(-c3ccccc3O)c2C1c1ccc(OCc2ccccc2)c(OC)c1 (configuration not stated) | ? | . | 0.9 | -73.1% | . | -8.3%
CCC(=O)N1CCc2cc(S(=O)(=O)NC(CC(C)C)C(=O)NCc3cccc(OC)c3)ccc21 (configuration not stated) | 0.6% | i | -31.1* | -3.0% | 2.6% | 0.0%
COc1ccc(-c2cc(C3CCN(Cc4ccc([N+](=O)[O-])cc4)CC3)[nH]n2)cc1 | 6.8% | i | -8.0 | 16.5% | -31.6%[11.3 µM] | -7.1%
Cc1ccc2oc3nc(C)c(C(=O)O)cc3c(=O)c2c1 | ? | i | -0.5 | 11.2µM* | 11.3% | 2.7%
Cc1ccc(C(=O)Oc2cccc3cccnc23)cc1 | . | . | 12.9 | . | . | .
CCOC(=O)CC1C(=O)NCCN1Cc1cccc(C(F)(F)F)c1 (configuration not stated) | -3.1% | i | -1.5 | -7.0% | -0.6% | 10.2%
Cc1c(C(=O)Oc2cccc3cccnc23)oc2ccccc12 | ? | i | 12.9 | 11.2µM* | -12.0% | 2.2%
CN(C)c1ccc(C=Nc2cccc3ccccc23)cc1 | . | . | 38.4 | . | . | .
CN(C)c1ccc(N=Nc2nccs2)cc1 | -4.4% | 10µM* | 0.1 | -19.3% | . | 3.9%
CCOCc1nc(N)nc(N)c1-c1cccc(Cl)c1 | 0.2% | i | -5.1 | 11.2µM* | . | 9.3%
CCc1ccc(NC(=O)c2ccc(F)c(S(=O)(=O)NC3CCCCCC3)c2)cc1 | 11.2µM* | . | 5.9 | -16.9% | . | 12.6%
C=CCN(C(=O)Cc1cccs1)c1nc(-c2ccc(S(C)(=O)=O)cc2)cs1 | 27.8% | i | -0.1 | -40.0% | 34.7% | 5.0%
Cn1c(SCC(=O)Nc2cccc(C(=O)O)c2)nnc1-c1cc2cc(Br)ccc2o1 | 1.8% | i | -34.2* | 3.3% | 4.9% | -1.3%
O=C(c1ccc(COc2ccc3ccccc3c2)o1)N1N=C(C(F)F)CC1(O)C(F)F (configuration not stated) | 11.2µM* | i | 1.5 | -108.3% | -25.9% | 1.7%
O=C(N/N=C/c1ccncc1)c1cc2ccccc2o1 | 6.3% | i | -5.1 | 4.8% | -4.6% | 8.2%
CCN1CCN(c2nc3ccccc3nc2NS(=O)(=O)c2ccc(C)cc2)CC1 | . | . | 6.9 | . | . | .
Cc1cc(C)c2nc(NNC(=O)c3cc(-c4cccs4)nc4ccccc34)sc2c1 | ? | i | -10.2 | -26.4% | ? | 10.2%
SMILES | TGFb inhibitor | S2 tox | LDHA inh | HepG2 tox | ATXN2 expr inh | mIDH1 inhibitor
COc1ccc(OC)c(NC(=O)CSc2nnnn2-c2ccc3c(c2)OCO3)c1 | -0.7% | i | -8.8 | -55.5% | 8.91µM* | -1.9%
Cc1cccc(-n2c(SCC(=O)Nc3ccc(C)c(C)c3)nc3n[nH]c(C)c3c2=N)c1 | ? | . | -9.4 | -26.5% | . | -12.0%
O=C(/C=C/c1ccc([N+](=O)[O-])cc1)Nc1ncc([N+](=O)[O-])s1 | 12.6µM* | ? | -8.8 | -26.5% | . | 5.8%
O=C(O)c1ccc(N/N=C/c2cccc3cccnc23)cc1 | 0.1% | i | -2.9 | 3.9% | 15.8% | 4.5%
CC(=O)N(C1=C(N2CCOCC2)C(=O)c2ccccc2C1=O)c1ccc(C(=O)O)cc1 | -25.0% | ? | 13.1 | -20.2% | . | 12.9%
C1=CCOCc2cc(ccc2OCCN2CCCC2)Nc2nccc(n2)-c2cccc(c2)OCC1 | . | . | . | . | 15.3µM* | .
CN(C(=O)c1ccc(NC(=O)Cc2cccc(NC(=O)C3CCCN(C(=O)C4CCCCC4)C3)c2)cc1)C1CCCC1 (configuration not stated) | -23.4% | i | -9.7 | -25.7% | -11.6% | -7.1%
COc1cc(F)ccc1-c1cc(C(=O)Nc2ccc(C)c(NS(C)(=O)=O)c2)[nH]n1 | ? | i | -7.1 | -61.3% | 2.8% | .
C/C(=N\NC(=O)c1ccc(CN2CCc3ccccc3C2)cc1)c1ccccc1O | ? | i | -1.9 | -1.3% | 15.8µM* | 9.2%
COc1ccc2[nH]c3c4c(ccc3c2c1)C(=O)C=CC4=O | 14.1µM* | 6.31µM* | 7.7 | -75.0% | 3.55µM* | -12.1%
O=C(Nc1cc(S(=O)(=O)N2CCOCC2)ccc1N1CCCC1)c1cc(=O)[nH]c2ccccc12 | -21.6% | i | -13.9 | 0.8% | . | -4.4%
O=C1/C(=C/c2ccncc2)SC(=S)N1C1CCS(=O)(=O)C1 (configuration not stated) | ? | ? | 14.0 | 20µM* | -9.8% | 1.7%
CCOc1ccc(NC(=O)C(=O)NCCc2sc(-c3ccc(C)cc3)nc2C)cc1 | 0.5% | i | -5.3 | -7.0% | 4.3% | 7.8%
COc1ccc(C2=C(C)C(=O)N(Cc3ccc(C(=O)NCc4ccccc4C)cc3)S2(=O)=O)cc1 | 0.4% | i | -7.2 | 1.5% | -7.7% | .
CCCc1cc(=O)oc2c(C)c(OC(C)C(=O)NCCCn3ccnc3)ccc12 (configuration not stated) | . | . | -33.2* | . | . | .
O=C(Nc1ccc([N+](=O)[O-])cc1Cl)c1ccccc1O | ? | . | 2.2 | -34.7% | . | .
